Lamin A splicing – LMNA splicing modulation; HeLa LMNA splicing GFP/RFP minigene ratio, 48 h; Potency, µM (titrated, usually from 46.1 µM), for inactives: at the highest dose ratio change, negative = inhibition, most hits filed as inhibitors; 0.01% of 200,000 active; AID 1487; active = well fitted inhibition curve with a large enough effect in the signal ratio, with a control signal flat, not every such curve was filed as active; inconclusive = small, poorly fitted or top-dose-only effect, or effect the other way, or a change in a side signal; the % refers to the signal ratio; note: potency is the fitted concentration of half-maximal effect
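S3 HeLa cells stably expressing lamin A-EGFP splicing minigene plus DsRed2, 600 cells/well, 48 h compound exposure at 37C. Laser-scanning cytometry; analysed as GFP (500-530 nm)/RFP (575-640 nm) total intensity ratio; 0.5% DMSO vehicle.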
HPGD block – inhibitors of human 15-hydroxyprostaglandin dehydrogenase (HPGD); purified HPGD, NADH fluorescence kinetic, PGE2 substrate; Potency, µM, without a hit: top-dose activity change, negative = inhibition, actives largely listed as inhibitors; 4.3% of 150,000 active; AID 894; note: potency is the fitted concentration of half-maximal effect
Target sequence (P15428 whole entry, looked up): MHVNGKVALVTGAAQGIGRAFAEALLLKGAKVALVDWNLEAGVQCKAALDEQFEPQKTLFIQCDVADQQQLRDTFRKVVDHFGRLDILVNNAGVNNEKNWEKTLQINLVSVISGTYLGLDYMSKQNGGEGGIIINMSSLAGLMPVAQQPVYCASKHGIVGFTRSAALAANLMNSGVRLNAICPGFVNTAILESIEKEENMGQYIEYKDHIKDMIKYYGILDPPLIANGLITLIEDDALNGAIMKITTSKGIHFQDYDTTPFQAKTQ
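20 nM HPGD preincubated 15 min at room temperature with compound in 50 mM Tris-HCl pH 8, 0.01% Tween 20. Started with 1 mM NAD+ and 30 uM prostaglandin E2; NADH fluorescence (360/450 nm) read 5 times over 30-s intervals, last minus first.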
Luc counter – counter-screen: inhibitors of Kinase-Glo firefly luciferase; Q27757; Kinase-Glo luciferase, ATP luminescence, 8 min; Potency, µM (top dose mostly 38.3 µM), inactives show at the highest dose activity change, negative = inhibition, most hits filed as inhibitors; 0.28% of 200,000 active; AID 1379; active = well fitted inhibition curve with a large enough effect; inconclusive = small, poorly fitted or top-dose-only effect; note: potency is the fitted concentration of half-maximal effect; nearly all actives have a fitted effect of over 60% in size
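Kinase-Glo luciferase light output from ATP and luciferin was measured with 10 uM ATP, within the enzyme's linear range. Buffer: 50 mM imidazole pH 7.2, 50 mM KCl, 7 mM MgCl2, 0.01% Tween 20, 0.05% BSA; luminescence read after 8 min at ambient temperature.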
ALDH1A1 inh – inhibitors of human aldehyde dehydrogenase 1A1. 7.3% of 220,000 active. Purified ALDH1A1, NADH fluorescence, propionaldehyde substrate. Potency, µM (doses to about 75.3 µM), for the others: at the top dose activity, negative = inhibition, usual class: inhibitors;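 note: potency is the fitted concentration of half-maximal effect; plate controls were no enzyme wells and a reference inhibitor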
Target sequence (P00352 whole entry, looked up): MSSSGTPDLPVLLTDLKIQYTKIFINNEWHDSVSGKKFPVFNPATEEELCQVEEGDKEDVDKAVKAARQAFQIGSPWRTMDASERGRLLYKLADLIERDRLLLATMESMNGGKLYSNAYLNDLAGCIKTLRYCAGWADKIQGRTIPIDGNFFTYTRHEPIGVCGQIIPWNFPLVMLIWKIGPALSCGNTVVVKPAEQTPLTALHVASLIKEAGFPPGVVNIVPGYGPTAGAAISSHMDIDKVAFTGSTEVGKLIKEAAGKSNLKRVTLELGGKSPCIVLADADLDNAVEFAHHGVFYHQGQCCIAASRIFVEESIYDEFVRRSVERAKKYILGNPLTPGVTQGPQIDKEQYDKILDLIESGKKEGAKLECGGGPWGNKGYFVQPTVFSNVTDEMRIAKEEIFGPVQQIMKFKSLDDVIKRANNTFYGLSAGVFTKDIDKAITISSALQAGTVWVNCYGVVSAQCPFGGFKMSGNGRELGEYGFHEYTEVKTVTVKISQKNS
PNC assembly inh – inhibitors of perinucleolar compartment assembly | AID 2417 | activity change (PNC), negative = inhibition, % at 10 µM | 3.1% of 140,000 active | PC3M PTB-GFP, PNC prevalence imaging, 16 h; hits give low values;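 active = readout at or below -70, meaning at least 70% loss of cells showing the perinucleolar compartment, a nuclear body marking cancer cells; inconclusive = readout between -30 and a set limit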;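 note: plate controls were DMSO wells for no effect and camptothecin positive control wells for full effect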
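Read-out is percentage of cells bearing a perinucleolar compartment, from automated 20x imaging of fixed, Hoechst-stained PC3M PTB-GFP cells. Cells were seeded 4 h, then exposed 16 h to compound (23 nl of library stock) in duplicate plates.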
An asterisk follows results filed as active; ? = inconclusive; . = no result shown; [ ] = another dose, or the depositor's remark. An excerpt weighted towards active compounds, which were near 10% of everything screened. Unless noted, calls come from the whole dose curve; as a rule, active = well fitted inhibition curve with a large enough effect (not every such curve was filed as active); inconclusive = small, poorly fitted or top-dose-only effect, or another doubt; inactive = no such curve, though single readings can be large or run the other way. Unless noted, % is set by controls: 0 for no effect and ±100 for the full control effect.

SMILES | Lamin A splicing | HPGD block | Luc counter | ALDH1A1 inh | PNC assembly inh
COc1ccc(C(=O)Nc2nc3c(s2)CCCC3)cc1S(=O)(=O)N1CCCc2ccccc21 | ? | ? | 4% | ? | -123*
O=C(NCc1ccccc1)c1ccc2c(=O)n(CC3CCCO3)c(=S)[nH]c2c1 (stereo not drawn) | 19% | -5% | -1% | 2.8µM* | 21
COc1ccccc1NC(=O)Cn1c(=O)n2nc(C)nc2c2ccccc21 | -1% | -16% | 15% | 20µM* | ?
CC1=CC(=C(C#N)C#N)C=C(C)N1CCC(C)C | ? | . | -2% | 28µM* | .
COc1ccc(-c2csc(Nc3ccccc3)n2)cc1 | -19%[46 µM] | . | -4% | ? | .
CCCCN(Cc1ccccc1)C(=O)C1CCCN(S(=O)(=O)c2cnc[nH]2)C1 (stereo not drawn) | 0% | -6% | 1% | 14µM* | -7
CC1=C2[C@H](/C=C(\C)C(=O)O)CC[C@@H](C)[C@H]2CC1 | . | -5% | . | 18µM* | .
S=c1[nH]nc(-c2ccc(Br)cc2)n1Cc1ccco1 | -1% | 25µM* | 3% | ? | ?
COC(=O)c1c(NC(=O)Cc2cccs2)sc2c1CCC(C)C2 (stereo not drawn) | -9% | 13µM* | 5% | 14µM* | ?
O=C(NN=C1CCCC1)NC1CCCCC1 | -1% | -9% | -2% | -3% | -118*
O=C(NCc1ccc2c(c1)OCO2)C1CC(c2ccccc2O)=NO1 (stereo not drawn) | -1% | -24% | 2% | 11µM* | -2
CCOC(=O)c1ccc(NC(=O)Cn2nnc(-c3ccccc3)n2)cc1 | ? | . | . | 25µM* | ?
COc1ccc(-c2coc3cc4oc(=O)cc(-c5ccccc5)c4cc23)cc1F | -23% | ? | -1% | 5% | -111*
C=CCOC(=O)N[C@H](/C(C(=O)OC)=C(\C)NCc1ccccc1)c1cccc(F)c1 | . | -19% | -5% | -2% | .
O=C1C(=O)N(CNc2ccccn2)c2ccccc21 | 5% | -17% | -2% | 3.2µM* | 18
O=C(Nc1ccccc1)N1CC[C@@]2(CCCN(C(=O)c3cnccn3)C2)C1 | . | -8% | -1% | 12% | .
COc1ccc2c(c1)-c1nc(NC(=O)c3ccco3)sc1CC2 | ? | -23% | 0% | ? | 3
O=C(Nc1ccccc1)c1cccc(N2C(=O)CCC2=O)c1 | -3% | 5% | 5% | ? | ?
COc1ccc(-c2cn3nc(N4CCCC(C(=O)Nc5cc(C)ccc5C)C4)sc3n2)cc1 (stereo not drawn) | -1%[46 µM] | . | . | . | .
COc1ccc(-n2ncc(C(=O)N3CCN(c4ncccn4)CC3)c2C2CCN(C(=O)OC(C)(C)C)CC2)cc1 | 9%[46 µM] | . | . | . | .
Cc1ccc(S(=O)(=O)N(C(=O)c2ccncc2)c2ccc(OC(=O)c3ccncc3)cc2)c(C)c1 | -7% | 28µM* | -3% | -1% | -14
O=S(=O)(CCn1cccc1)CCn1cccc1 | -1% | -9% | -1% | 5% | -100*
COc1ccc(S(=O)(=O)NCCc2sc(-c3ccccc3)nc2C)cc1F | -5%[46 µM] | . | . | . | .
O=c1c2c(nc3nc(COc4ccccc4)[nH]n13)CCC2 | -9% | -3% | -1% | 3% | -110*
Cc1ccc(CSCC(Nc2ccc(C(=O)O)cc2[N+](=O)[O-])C(=O)O)cc1 (stereo not drawn) | 6% | -10% | -3% | ? | -5
SMILES | Lamin A splicing | HPGD block | Luc counter | ALDH1A1 inh | PNC assembly inh
Cc1nn(C(=O)c2ccccc2F)c(C)c1S(=O)(=O)N1CCOCC1 | -12%[46 µM] | . | . | . | .
CCN1CCN(C2=NC(=O)/C(=C/c3ccc(C)o3)S2)CC1 | 0% | -19% | -3% | 20µM* | 22
O=C(COc1ccccc1)N1CCN(c2ncccn2)CC1 | . | . | 3% | -4% | .
O=C(COc1ccc(Cl)cc1Cl)NC(=S)N1CCCc2ccccc21 | ? | 22µM* | 2% | 7.5µM* | -1
CSc1ncccc1C(=O)NCc1ccc(C)cc1 | 6% | 14µM* | 1% | 1% | -12
COc1ccc(NC(=O)CCNS(=O)(=O)c2ccc3c(c2)CCCC(=O)N3)cc1 | 5%[46 µM] | . | . | . | .
COC(=O)c1ccccc1NC(=O)C1CCN(C(=O)c2cc(OC)cc(OC)c2)CC1 | -12% | -22% | -4% | -6% | -5
Cc1cccn2c(=O)c(/C=C(\C#N)C(=O)NC3CCS(=O)(=O)C3)c(N3CCC(C)CC3)nc12 (stereo not drawn) | -17% | -23% | 5% | ? | 17
Clc1ccccc1-c1cc(NCc2ccccc2)ncn1 | ? | . | . | -14% | .
CCc1ccc(CCC(=O)O)nc1 | . | -1% | 0%[7.66 µM] | 4%[13.5 µM] | .
CN(C)S(=O)(=O)n1cnc(-c2ccccc2)c1-c1ccccc1 | -4% | -7% | 1% | 12% | -117*
O=c1cc(-c2ccc(O)c(O)c2)oc2ccccc12 | . | 7.1µM* | -9% | 25µM* | .
O=C(ONc1ccc(N=NC(=O)c2ccccc2O)cc1)c1ccccc1 | 5% | ? | -3% | ? | ?
CCOC(=O)c1noc2nc(C)n(CC(=O)Nc3ccc(Br)cc3C)c(=O)c12 | 8%[46 µM] | . | . | . | .
CCc1ccc(S(=O)(=O)Nc2cccc(-c3ccc(N4CCOCC4)nn3)c2)cc1 | -11%[46 µM] | . | . | . | .
CCOC(=O)/C=C/CCC/C=C/C(=O)c1ccccc1 | . | -14% | 3% | -10% | .
N#Cc1ccc(C(=O)OCC(=O)Nc2ccc(N3CCOCC3)cc2)cc1 | -17%[46 µM] | . | 0% | ? | .
O=C(CCl)Nc1ccccc1C(=O)c1ccccc1 | 0%[46 µM] | . | -1% | 25µM* | .
COc1ccc(NC(=O)C(c2ccc(OC)cc2)N(Cc2ccco2)C(=O)CC2NC(=O)NC2=O)cc1 (stereo not drawn) | . | . | 1% | -6% | .
Cc1nnc(SCc2ccc3c(c2)OCO3)s1 | 9% | ? | 1% | ? | -21
CN(c1ccc(C(=O)NCC2CCCO2)cc1)S(=O)(=O)c1ccccc1 (stereo not drawn) | 0% | 14µM* | 0% | 15% | 41
COc1ccc(NC(=O)N2CC[C@@]3(CCCN(C(C)=O)C3)C2)cc1 | . | -8% | -5% | ? | .
Cc1nn(C)c2c1c(C(F)(F)F)cc(=O)n2CC(=O)N1CCCCC1 | 4%[46 µM] | . | . | . | .

Screening results deposited in PubChem by National Center for Advancing Translational Sciences (NCATS).
